# From PubChem BioAssay AID2013 (Sanford-Burnham Center for Chemical Genomics, 2009)
# Screen size: about 290,000 compounds; about 370 (0.13%) were called active. The sample holds actives, similar compounds and a random draw of the others, so the mix is not that of the screen. Results with a measured potency or affinity are listed apart. Values without a mark were called inactive.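 Rule for the calls: active = spots per cell inhibited over 60%, with over 100 cells counted and total cytoplasm intensity under 500,000; inconclusive = wells with under 100 cells, flagged as likely toxic; inactive = the rest.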
# Biological target: G-protein coupled receptor 55 (Homo sapiens) (UniProt Q9Y2T6)
# Sequence (Q9Y2T6 whole entry, looked up): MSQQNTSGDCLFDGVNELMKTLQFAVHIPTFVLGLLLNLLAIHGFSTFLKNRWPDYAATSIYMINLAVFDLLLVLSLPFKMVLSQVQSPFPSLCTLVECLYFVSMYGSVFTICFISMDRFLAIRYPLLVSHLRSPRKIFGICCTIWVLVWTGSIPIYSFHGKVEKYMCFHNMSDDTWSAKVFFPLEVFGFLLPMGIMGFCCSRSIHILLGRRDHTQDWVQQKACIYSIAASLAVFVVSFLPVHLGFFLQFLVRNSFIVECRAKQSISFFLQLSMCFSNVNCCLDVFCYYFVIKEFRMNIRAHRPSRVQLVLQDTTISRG
# Assay: GPR55 antagonists blocking LPI-driven arrestin recruitment, primary screen, imaging, U2OS, beta-arrestin-GFP, LPI agonist (AID 2013);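 note: U2OS cells stably carrying GPR55 and arrestin-GFP stimulated by 5 µM LPI near EC80; imaged beta-arrestin-GFP aggregate spots per cell after agonist stimulation; plate controls were LPI-stimulated DMSO wells for no effect and DMSO wells without LPI for full effect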
# Conditions: U2OS GPR55 beta-arrestin-GFP translocation imaging, LPI antagonism; at 10 µM; hits give high values
row,Structure (SMILES),inhibition
1,N#Cc1cccc(NC(=O)COC(=O)c2ccc3c(=O)n4c(nc3c2)CCC4)c1,3%
2,N#C/C(=C/c1ccc(N2CCOCC2)o1)C(=O)Nc1ccccc1,0.6%
3,CC[n+]1c(/C=C/c2ccc(N(C)C)cc2)ccc2ccccc21,-0.1%
4,OCCNc1cnc2ccccc2n1,12.6%
5,COc1cc(NC(=O)CSCC(=O)Nc2cc(OC)cc(OC)c2)cc(OC)c1,-13.3%
6,Nc1c2c(nn1-c1ccc(F)cc1)CSC2,-2.1%
7,COCCNc1c2c(nc3c(-c4ccccc4)c(C)nn13)CCC2,-0.5%
8,CCOc1cccc(OCCNC2CCCC2)c1,-14.7%
9,COc1ccc(C(=O)NC(Oc2ccccc2)C(Cl)(Cl)Cl)cc1 (configuration not stated),-6.6%
10,COc1ccc(C2c3c(oc4ccc(C)cc4c3=O)C(=O)N2c2cc(C)ccn2)cc1OC (configuration not stated),86.9% (active)
11,CCOC(=O)C(C)(C)NS(=O)(=O)c1ccc(Cl)c([N+](=O)[O-])c1,6.3%
12,CCOC(=O)C1CCN(CC(=O)Nc2ccc(OC)c(Cl)c2)CC1,17.5%
13,COc1ccc(C(=O)OCC(=O)NC2CCCC2)c(OC)c1OC,3.7%
14,CCCNC(=O)c1nnsc1Sc1ccc(Cl)cc1,-10.7%
15,CCOC(=O)c1c(NC(=O)c2ccnn2C)sc(C)c1C,1.1%
16,Cc1nc(N2CCN(S(=O)(=O)c3ccccc3)CC2)c2c3c(sc2n1)CC(C)CC3 (configuration not stated),14.2%
17,COc1ccc2oc(=O)c(C(=O)N3CCN(c4ccc(F)cc4)CC3)cc2c1,4.2%
18,Brc1ccc(-c2nnc(Cc3ccccc3)o2)cc1,-5.2%
19,COc1ccc(N2CCN(CC(=O)NCc3ccc(Cl)cc3)CC2)cc1,-5.1%
20,CC(=O)NC1=NC(=O)/C(=C/c2cc(C)n(-c3cccc(C(=O)O)c3)c2C)S1,-3.4%
21,CCc1ccccc1NS(=O)(=O)c1c(C(=O)N2CCCCCC2)c(C)n(C)c1C,3.1%
22,Cc1ccc(S(=O)(=O)NCCc2nnc3ccc(SCC(=O)Nc4nc5ccccc5s4)nn23)cc1,-1.2%
23,CC(=O)Nc1ccc(S(=O)(=O)NNC(=O)C2CCCCC2)cc1,0.1%
24,C=CCNC(=O)C1CCC(=O)N1S(=O)(=O)c1ccc(C)cc1 (configuration not stated),9.3%
25,Cc1cc(C(=O)NCC23CC4CC(CC(C4)C2)C3)c(C)o1,72.6% (active)

row,Structure (SMILES),inhibition
1,CCN(Cc1ccccc1)S(=O)(=O)c1ccc(F)cc1,15.1%
2,CC/C(=N/N=C(\CC)c1ccccc1)c1ccccc1,20.4%
3,Cc1cc(NC(=O)CN(C)S(=O)(=O)c2cnc[nH]2)ccc1Br,0.7%
4,CC12CCC(C(=O)N(Cc3ccccc3)Cc3ccccc3)(OC1=O)C2(C)C (configuration not stated),3.1%
5,C=C(c1ccc(OC)cc1)c1ccc(OC)cc1,-8%
6,Cc1cccc(C)c1NS(=O)(=O)c1cc2c3c(c1)CC(=O)N3CCC2,6.8%
7,CC(=O)c1ccc(NC(=O)CCc2c(C)nn(-c3ccc(N4CCOCC4)nn3)c2C)cc1,4.4%
8,O=C1CSC(c2cccc(Cl)c2Cl)N1c1ccccn1 (configuration not stated),13%
9,O=C(COC(=O)C1CC2C=CC1C2)Nc1cccc(S(=O)(=O)N2CCCCC2)c1 (configuration not stated),-15.5%
10,COc1ccc2oc(C(=O)OCC(=O)NC(C)c3ccccc3)c(C)c2c1 (configuration not stated),-1.9%
11,CCN(CC)CCNC(=O)c1cc2c(s1)-c1ccccc1SC2,15.9%
12,Cc1cc(C)c(Nc2cc(S(=O)(=O)O)c(N)c3c2C(=O)c2ccccc2C3=O)c(C)c1,66.8% (active)
13,COc1ccccc1CN(CC(=O)NCc1ccc(F)cc1)C(=O)c1csnn1,4%
14,CCC(=O)N1c2ccc(S(=O)(=O)NCCc3ccc(OC)c(OC)c3)cc2CC1C (configuration not stated),-31.8%
15,N#CC(c1ccccn1)c1ncc(C(F)(F)F)cc1Cl (configuration not stated),3.6%
16,CC(NCC(O)COCc1ccc(Cl)cc1)c1ccccc1 (configuration not stated),0.4%
17,COc1ccc(CN2C(=O)/C(=C/c3ccc(-c4ccc(Cl)c(C(=O)O)c4)o3)SC2=S)cc1,34.2%
18,COC(=O)c1cc2c(C)c(C)c3ccccn3c-2c1C(=O)OC,12.8%
19,COc1cccc(/C=N/NC(=O)c2cc(C34CC5CC(CC(C5)C3)C4)[nH]n2)c1,14.9%
20,COc1cc(/C=N/OCC(=O)NC2CCCCC2C)ccc1OCc1ccc(Cl)cc1 (configuration not stated),-3.5%
21,COc1ccc(C(=O)NNC(=O)c2cccc(F)c2)cc1,-5.9%
22,O=C(CCCn1c(=O)[nH]c2ccccc2c1=O)N1CCN(c2ccccn2)CC1,3.9%
23,CC(NC(=O)CCCCCNC(=O)N1CCn2c1nc1ccccc12)c1ccccc1 (configuration not stated),2.2%
24,Clc1ccc(-c2nnnn2-c2ccc(Cl)cc2)cc1,7.1%
25,O=C(O)c1ccc(Nc2cc(Cl)c3nonc3c2[N+](=O)[O-])cc1,15.1%

row,Structure (SMILES),inhibition
1,Cc1ccc(Cn2c(SCC(=O)Nc3cccc(C)n3)nc3c2c(=O)n(C)c(=O)n3C)cc1,4.3%
2,CCc1ccc2c(c1)cc(CN(C(=S)Nc1ccccc1C)C1CC1)c1nnnn12,-0.7%
3,CCn1ncc(C(=O)Nc2cccc(Cl)c2)c1C,3.9%
4,CCCCCn1c(CNC(C)=O)nc2ccccc21,2.6%
5,O=[N+]([O-])c1c(Nc2ccccn2)cc(Cl)c2nonc12,4.7%
6,CN(CC(=O)Nc1ccccc1Oc1ccccc1)Cc1ccccc1F,80.5% (active)
7,O=[N+]([O-])c1ccc(C2CNC(c3ccccc3)O2)cc1 (configuration not stated),7.3%
8,C=CCNC(=O)c1cc2c(=O)n3cc(C)ccc3nc2nc1NCC1CCCO1 (configuration not stated),93.3% (active)
9,COc1ccccc1NC(=O)CN1CCN(CC(=O)Nc2cc(NC(C)=O)ccc2OC)CC1,-4.4%
10,CC1CCN(C(=O)c2ccc([N+](=O)[O-])o2)CC1,5.5%
11,CC(=O)Nc1ccc(S(=O)(=O)NCCC(=O)N2CCc3ccccc32)cc1,2.8%
12,CCCn1c(SCc2nc3sc(C)c(C)c3c(=O)[nH]2)nc2ccccc2c1=O,8.6%
13,C=CC(=O)NCCCc1cc(C(C)(C)C)c(O)c(C(C)(C)C)c1,8.3%
14,c1ccc(-c2ccccc2-c2nc(-c3ccncc3)no2)cc1,41.2%
15,COc1cc(S(=O)(=O)NC2CCCC2)c(OC)cc1Cl,-2.6%
16,CCOC(=O)c1cc2c(=O)n3cccc(C)c3nc2n(Cc2ccccc2Cl)c1=N,85.6% (active)
17,Cc1sc2nc(CSc3nc4ccccc4c(=O)n3CCCN3CCOCC3)[nH]c(=O)c2c1C,89.7% (active)
18,Cc1cc(C)c2nc(-c3ccccn3)cc(C(=O)Nc3cc(C)on3)c2c1,1.5%
19,COc1ccc(-c2c3c(=O)n(C)c(=O)n(C)c3cn2-c2cc(OC)ccc2OC)cc1,11.5%
20,Cc1[nH]c2ccccc2c1C(=O)C(=O)N1CCN(C)CC1,8.2%
21,CCN(CC)c1ccc(/C=N/n2c(C)nc3ccccc3c2=O)cc1,-7.1%
22,CSc1c(CC(=O)Nc2ccccc2)n(C)c2ccccc12,-1%
23,COc1ccc(C)cc1Nc1n[n+](-c2ccccc2)c(-c2ccc(SC)cc2)s1,4.4%
24,COc1ccc(Cn2ccnc2SCC(=O)Nc2nnc(C)s2)cc1,-0.9%
25,CCOC(=O)C1=C(O)C(=O)N(c2ccccc2)C1c1cccc([N+](=O)[O-])c1 (configuration not stated),-3.6%

row,Structure (SMILES),inhibition
1,O=C(CN(c1ccc(Cl)cc1)S(=O)(=O)c1ccc(Cl)c([N+](=O)[O-])c1)NCCc1ccc(F)cc1,7.2%
2,O=C(N/N=C/c1ccoc1)c1ccccc1O,-2.7%
3,O=C(NC12CC3CC(CC(C3)C1)C2)c1ccc(-c2cccc(Cl)c2)o1,2.9%
4,CC(=O)N/C(=N/c1nc(C)cc(C)n1)Nc1ccc(NC(C)=O)cc1,-4.3%
5,CCOC(=O)C(C)(C)N(Cc1ccccc1C)S(=O)(=O)c1ccc(Cl)c([N+](=O)[O-])c1,44%
6,COc1ccc(C(=O)C2CCCN(Cc3cn(C)nc3-c3ccccc3)C2)cc1F (configuration not stated),4.8%
7,COc1cc(C2c3c(oc4cc(C)c(C)cc4c3=O)C(=O)N2c2cc(C)ccn2)ccc1O (configuration not stated),2.8%
8,CCOC(=O)C(C)(C)N(Cc1cccc(C)c1)S(=O)(=O)c1cccc([N+](=O)[O-])c1,9.3%
9,O=C(O)c1ccc(/C=N/NC(=O)c2cc(-c3ccc4c5c(cccc35)CC4)n[nH]2)cc1,4%
10,COc1ccccc1N1CCN(CCCCOc2ccc(C)cc2C)CC1,18.9%
11,N/C(=N\O)c1ccccc1N1CCCCC1,-5%
12,O=C(Cn1c(=O)c(=O)n(Cc2ccccc2)c2ccc(Cl)cc21)Nc1cccc(F)c1,-4.5%
13,Cc1ccc(/C=C2/NC(=O)N(Cc3ccccc3F)C2=O)o1,-7.6%
14,C=CCN(C(=O)CNC(=O)c1ccco1)C(C(=O)NC1CCCCC1)c1ccccc1 (configuration not stated),-5.9%
15,COC(=O)c1c(NC(NC(=O)C(C)C)C(Cl)(Cl)Cl)sc2c1CCC2 (configuration not stated),-7.5%
16,O=c1[nH]c(=S)[nH]c2sc3c(c12)CCCCCC3,-0.5%
17,O=C1/C(=C/c2cccnc2)SC(=S)N1C1CCS(=O)(=O)C1 (configuration not stated),3.6%
18,COc1ccc(-c2sc(Nc3ccccc3)n[n+]2-c2ccc(F)cc2)c(OC)c1OC,30%
19,COc1ccc(C(=O)Nc2ccc(/C(C)=N/NC(=O)c3ccncc3)cc2)cc1,10.6%
20,COc1ccccc1NC(=O)COc1ccc2c(c1)OCO2,19%
21,Cc1ccc(S(=O)(=O)N(CCCO)CC(O)CON=C2c3ccccc3-c3ccccc32)cc1 (configuration not stated),4%
22,O=C(/C=C/c1ccc(S(=O)(=O)N2CCOCC2)cc1)N1CCN(c2ccccc2)CC1,-10.2%
